Test results published in PubChem BioAssay (EPA / NIEHS).
Records with an inconclusive call do not appear. Active and inactive are the calls of the source. How the source made its calls, unless noted: active means hit-call score of the fitted dose curve at least 0.9, where 1 is the maximum; inactive means score below 0.9.

Columns and labels:
[1] = biological target: Oxysterols receptor LXR-alpha (Homo sapiens) (UniProt Q13133); assay: ATG_LXRa_TRANS: Attagene TRANS-FACTORIAL HepG2 Assay for human Liver X Receptor alpha (LXRa) (AID 2282980; active means hit-call score of the fitted dose curve at least 0.9, where 1 is the maximum); settings: HepG2 Attagene TRANS reporter, LXRa transactivation
Oxysterols receptor LXR-alpha (Homo sapiens), sequence (Q13133 whole entry, looked up, the tested form may be a part): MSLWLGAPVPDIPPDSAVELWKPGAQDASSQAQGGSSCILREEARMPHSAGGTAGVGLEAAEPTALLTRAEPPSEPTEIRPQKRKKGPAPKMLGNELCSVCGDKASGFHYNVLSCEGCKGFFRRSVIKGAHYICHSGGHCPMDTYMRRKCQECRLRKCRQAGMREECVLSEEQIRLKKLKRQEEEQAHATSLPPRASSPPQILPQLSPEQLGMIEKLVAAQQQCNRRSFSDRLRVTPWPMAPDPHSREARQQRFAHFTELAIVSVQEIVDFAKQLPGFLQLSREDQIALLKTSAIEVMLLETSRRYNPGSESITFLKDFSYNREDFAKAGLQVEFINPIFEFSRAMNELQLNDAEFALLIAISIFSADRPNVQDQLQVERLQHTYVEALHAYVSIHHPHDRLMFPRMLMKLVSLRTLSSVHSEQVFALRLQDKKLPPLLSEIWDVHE
How it was run: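 Chemical-induced reporter mRNA measured by RT-PCR with fluorescent labelling and capillary electrophoresis after 24 h dosing of transiently transfected HepG2 cells expressing exogenous NR-Gal4 chimeras; increases scored against DMSO baseline.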

[2] = biological target: Hepatocyte nuclear factor 4-alpha (Homo sapiens) (UniProt P41235); assay: ATG_HNF4a_TRANS: Attagene TRANS-FACTORIAL HepG2 Assay for human Hepatocyte Nuclear Factor 4 alpha (HNF4a) (AID 2282982; active means hit-call score of the fitted dose curve at least 0.9, where 1 is the maximum); settings: HepG2 HNF4a transactivation reporter, mRNA readout
Hepatocyte nuclear factor 4-alpha (Homo sapiens), sequence (P41235 whole entry, looked up, the tested form may be a part): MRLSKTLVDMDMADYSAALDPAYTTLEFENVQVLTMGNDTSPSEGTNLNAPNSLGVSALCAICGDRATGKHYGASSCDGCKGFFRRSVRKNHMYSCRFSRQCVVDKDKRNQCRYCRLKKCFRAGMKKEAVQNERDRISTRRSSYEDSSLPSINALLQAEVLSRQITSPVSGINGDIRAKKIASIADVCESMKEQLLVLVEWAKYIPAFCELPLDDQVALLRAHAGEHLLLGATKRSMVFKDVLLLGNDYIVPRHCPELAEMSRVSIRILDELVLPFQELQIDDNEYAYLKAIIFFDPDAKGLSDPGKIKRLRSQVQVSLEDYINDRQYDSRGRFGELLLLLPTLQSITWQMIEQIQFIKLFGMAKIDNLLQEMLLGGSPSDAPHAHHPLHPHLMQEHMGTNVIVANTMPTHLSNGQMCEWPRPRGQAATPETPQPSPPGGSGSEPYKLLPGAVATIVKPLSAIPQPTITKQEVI
How it was run: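 Cells used were human HepG2, transiently carrying GAL4-UAS reporter units read out against exogenous NR-GAL4 chimeras. Reporter transcript levels after 24 h dosing were quantified by fluorescent RT-PCR and capillary electrophoresis.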

[3] = biological target: Transcriptional activator Myb (Homo sapiens) (UniProt P10242); assay: ATG_Myb_CIS: Attagene CIS-FACTORIAL HepG2 Assay for human Myeloblastosis (Myb) Proto-Oncogene Transcription Factor (AID 2282986); settings: HepG2 Attagene CIS-FACTORIAL Myb reporter transcription; actives raise or lower the signal
Transcriptional activator Myb (Homo sapiens), sequence (P10242 whole entry, looked up): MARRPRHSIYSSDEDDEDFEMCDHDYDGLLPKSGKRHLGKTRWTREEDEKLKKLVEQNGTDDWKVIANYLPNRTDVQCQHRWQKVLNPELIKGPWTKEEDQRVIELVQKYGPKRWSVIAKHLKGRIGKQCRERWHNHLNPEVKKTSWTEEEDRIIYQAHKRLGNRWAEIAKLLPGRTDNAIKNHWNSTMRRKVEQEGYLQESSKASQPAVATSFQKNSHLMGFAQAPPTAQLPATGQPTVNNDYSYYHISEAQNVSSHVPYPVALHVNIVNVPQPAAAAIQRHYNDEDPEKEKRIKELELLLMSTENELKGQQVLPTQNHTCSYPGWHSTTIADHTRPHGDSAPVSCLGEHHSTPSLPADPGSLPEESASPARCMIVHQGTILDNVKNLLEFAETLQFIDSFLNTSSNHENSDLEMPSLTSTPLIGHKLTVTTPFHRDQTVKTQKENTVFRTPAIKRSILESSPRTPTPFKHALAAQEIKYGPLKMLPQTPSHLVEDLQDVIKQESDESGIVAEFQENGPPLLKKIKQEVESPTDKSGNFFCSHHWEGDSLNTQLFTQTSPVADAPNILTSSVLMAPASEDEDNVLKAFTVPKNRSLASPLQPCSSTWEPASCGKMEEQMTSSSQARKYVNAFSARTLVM
How it was run: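 Transiently transfected HepG2 cells, treated 24 h. Reporter mRNA quantified by RT-PCR/capillary electrophoresis; bidirectional fit relative to DMSO.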

[4] = biological target: Nuclear respiratory factor 1 (Homo sapiens) (UniProt Q16656); assay: ATG_NRF1_CIS: Attagene CIS-FACTORIAL HepG2 Assay for human Nuclear Respiratory Factor 1 (NRF1) Orphan Gene (AID 2282987); settings: HepG2 NRF1 cis-element reporter, Attagene multiplex; actives raise or lower the signal
Nuclear respiratory factor 1 (Homo sapiens), sequence (Q16656 whole entry, looked up, the tested form may be a part): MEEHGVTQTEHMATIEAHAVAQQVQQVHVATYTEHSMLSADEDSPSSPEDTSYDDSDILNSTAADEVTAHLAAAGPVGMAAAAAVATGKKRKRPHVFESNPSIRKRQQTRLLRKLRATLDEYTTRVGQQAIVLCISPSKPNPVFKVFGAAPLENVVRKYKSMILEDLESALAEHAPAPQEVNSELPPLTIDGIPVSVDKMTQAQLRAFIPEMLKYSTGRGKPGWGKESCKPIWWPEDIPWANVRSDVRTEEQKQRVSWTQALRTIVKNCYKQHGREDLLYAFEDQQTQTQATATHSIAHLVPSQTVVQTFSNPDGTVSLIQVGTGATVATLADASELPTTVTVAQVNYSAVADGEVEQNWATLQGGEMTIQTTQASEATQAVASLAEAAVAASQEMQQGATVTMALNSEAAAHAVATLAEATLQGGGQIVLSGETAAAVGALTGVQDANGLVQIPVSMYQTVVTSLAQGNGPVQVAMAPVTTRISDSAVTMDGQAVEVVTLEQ
How it was run: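 Cells (HepG2, transient MRTU transfection) are exposed to compound for 24 h, then RNA isolated and reporter mRNA amplified and fluorescently labelled. Fragments are separated by capillary electrophoresis; signal change is fitted bidirectionally relative to DMSO.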

[5] = ATG_NFI_CIS: Attagene CIS-FACTORIAL HepG2 Assay for human Nuclear Factor I (NFI) (AID 2282989); settings: HepG2 cis-regulatory reporter, NFI response element transcription; actives raise or lower the signal
How it was run: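 Read-out: reporter mRNA via RT-PCR plus capillary electrophoresis with fluorescence detection. Transiently transfected HepG2 (endogenous TF activity on cis promoters), 24 h compound exposure; gain or loss of signal fitted against DMSO.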

[6] = biological target: Myc proto-oncogene protein (Homo sapiens) (UniProt P01106); assay: ATG_Myc_CIS: Attagene CIS-FACTORIAL HepG2 Assay for human Myelocytomatosis (Myc) Proto-Oncogene Transcription Factor (AID 2282990); settings: HepG2, Attagene cis-reporter transcription factor activity; actives raise or lower the signal
Myc proto-oncogene protein (Homo sapiens), sequence (P01106 whole entry, looked up): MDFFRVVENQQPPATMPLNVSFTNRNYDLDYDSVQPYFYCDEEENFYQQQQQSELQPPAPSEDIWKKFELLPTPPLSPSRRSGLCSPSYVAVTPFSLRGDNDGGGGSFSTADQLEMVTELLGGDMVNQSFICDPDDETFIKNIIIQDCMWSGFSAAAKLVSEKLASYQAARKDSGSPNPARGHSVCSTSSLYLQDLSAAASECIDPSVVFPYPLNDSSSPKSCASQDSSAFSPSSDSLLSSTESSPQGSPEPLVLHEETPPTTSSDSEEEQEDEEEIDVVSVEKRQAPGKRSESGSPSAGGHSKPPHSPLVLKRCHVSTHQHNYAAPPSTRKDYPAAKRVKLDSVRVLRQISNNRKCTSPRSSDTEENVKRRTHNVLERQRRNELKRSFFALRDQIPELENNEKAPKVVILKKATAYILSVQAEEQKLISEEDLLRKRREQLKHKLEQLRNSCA
How it was run: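 DMSO-normalised, bidirectionally fitted reporter mRNA signal. HepG2 cells transfected with cis reporter constructs, treated 24 h; transcripts detected by RT-PCR, 6-FAM primer extension and CE.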

[7] = ATG_NF_kB_CIS: Attagene CIS-FACTORIAL HepG2 Assay for human Nuclear Factor Kappa B (NF-kB) (AID 2282991); settings: HepG2 Attagene cis-factorial NF-kB reporter mRNA; actives raise or lower the signal
How it was run: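 Measures mRNA induction of an NF-kB-responsive cis-element reporter in HepG2 cells transfected with multiple reporter units, sampled 24 h post-dosing; quantified by fluorescence after RT-PCR and capillary electrophoresis, fitted for activation or inhibition against DMSO.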

[8] = ATG_NRF2_ARE_CIS: Attagene CIS-FACTORIAL HepG2 Assay for human Nuclear Factor Erythroid 2 Related Factor 2 (NFR2) response to Antioxidant Response Elements (ARE) (AID 2282992); settings: HepG2 Attagene ARE/NRF2 reporter, transcription factor activity; actives raise or lower the signal
How it was run: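 Transient MRTU transfection of HepG2; 24 h compound exposure; TriZol RNA, RT with oligo(dT), PCR, 6-FAM primer extension, HpaI cut, CE. Bidirectional fit vs DMSO.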

[9] = BSK_3C_TissueFactor: BioMAP Diversity Plus: 3C Assay for Tissue Factor Biomarker Activity (AID 2282997); settings: BioMAP 3C HUVEC, tissue factor biomarker readout; actives raise or lower the signal
How it was run: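 Dosing of human umbilical vein endothelial cells preceded a 24 h incubation. Tissue Factor was then read by ELISA, with increases and decreases both scored relative to DMSO controls.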

[10] = BSK_3C_uPAR: BioMAP Diversity Plus: 3C Assay for Urokinase-type plasminogen activator receptor (uPAR) Biomarker Activity (AID 2282998); settings: BioMAP 3C HUVEC, uPAR biomarker ELISA; actives raise or lower the signal
How it was run: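 HUVEC primary cells; 24 h post-dose; uPAR by ELISA; gain or loss of signal fitted bidirectionally vs DMSO baseline.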

[11] = BSK_3C_VCAM1: BioMAP Diversity Plus: 3C Assay for Vascular cell adhesion molecule 1 (VCAM1) Biomarker Activity (AID 2282999); settings: BioMAP 3C HUVEC, VCAM1 ELISA, cytokine-stimulated; actives raise or lower the signal
How it was run: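 Human umbilical vein endothelial cells were dosed with compound for 24 h, after which cell-surface VCAM-1 was quantified by ELISA. Bidirectional curve fitting used DMSO as negative control and activity baseline.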

[12] = BSK_4H_Eotaxin3: BioMAP Diversity Plus: 4H Assay for Eotaxin 3 Biomarker Activity (AID 2283000); settings: primary human endothelial cells (HUVEC); actives raise or lower the signal;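 further: CCL26 protein level quantified by ELISA in parallel with SRB cytotoxicity check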
How it was run: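 Human umbilical vein endothelial cells (BSK_4H system) dosed with test chemical; Eotaxin-3 (CCL26) measured by ELISA 24 h after dosing. Bidirectional curve fitting relative to DMSO negative control as baseline.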

[13] = ATG_M_06_TRANS: Attagene TRANS-FACTORIAL HepG2 Assay for M06 Transcription Factor (Internal Marker) (AID 2282983; active means hit-call score of the fitted dose curve at least 0.9, where 1 is the maximum); settings: HepG2 Attagene TRANS M06 internal marker reporter
How it was run: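 Cells: HepG2, transient multi-reporter transfection. Exposure: 24 h. Detection: RT-PCR, 6-FAM labelling, HpaI digestion (2 h, 37 °C), capillary electrophoresis. Baseline: DMSO.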

[14] = ATG_M_32_TRANS: Attagene TRANS-FACTORIAL HepG2 Assay for M32 Transcription Factor (Internal Marker) (AID 2282984; active means hit-call score of the fitted dose curve at least 0.9, where 1 is the maximum;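 further: transcript level of a background control reporter unit measured by RT-PCR and capillary electrophoresis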); settings: HepG2 Attagene TRANS M32 internal marker reporter
How it was run: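 Human hepatoma HepG2, transient MRTU transfection, 24 h treatment. RNA → RT-PCR → fluorescent primer extension → HpaI digest (2 h, 37 C) → CE. Positive-direction fit vs DMSO.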

[15] = ATG_Oct_MLP_CIS: Attagene CIS-FACTORIAL HepG2 Assay for human Octamer-Binding Transcription Factor (Oct) (AID 2282993); settings: HepG2 Attagene cis-factorial Oct reporter, mRNA; actives raise or lower the signal
How it was run: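 Read-out: reporter mRNA via RT-PCR plus capillary electrophoresis of 6-FAM-labelled fragments. Transiently transfected HepG2, 24 h exposure, endogenous TF activity on cis elements. Gain or loss of signal fitted relative to DMSO.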

[16] = biological target: Cellular tumor antigen p53 (Homo sapiens) (UniProt P04637); assay: ATG_p53_CIS: Attagene CIS-FACTORIAL HepG2 Assay for human p53 Transcription Factor (AID 2282994); settings: HepG2 p53 cis-element reporter, Attagene mRNA; actives raise or lower the signal
Cellular tumor antigen p53 (Homo sapiens), sequence (P04637 whole entry, looked up): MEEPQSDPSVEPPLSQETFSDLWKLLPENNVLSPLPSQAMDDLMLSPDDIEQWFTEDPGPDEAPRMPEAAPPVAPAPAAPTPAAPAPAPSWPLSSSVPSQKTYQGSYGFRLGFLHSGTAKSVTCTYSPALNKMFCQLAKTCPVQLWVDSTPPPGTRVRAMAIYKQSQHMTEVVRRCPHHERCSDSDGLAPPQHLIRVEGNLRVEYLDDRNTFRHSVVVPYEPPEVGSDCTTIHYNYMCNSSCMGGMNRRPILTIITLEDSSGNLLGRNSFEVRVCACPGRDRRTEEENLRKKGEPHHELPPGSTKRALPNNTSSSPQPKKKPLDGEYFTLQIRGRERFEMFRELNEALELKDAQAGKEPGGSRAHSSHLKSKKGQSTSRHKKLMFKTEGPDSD
How it was run: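 HepG2, transient MRTU transfection (cis promoter elements, endogenous TFs); 24 h dosing; RNA isolation, RT-PCR, 6-FAM primer extension, HpaI digest, CE fluorescence; bidirectional fit vs DMSO.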

[17] = biological target: Oxysterols receptor LXR-beta (Homo sapiens) (UniProt P55055); assay: ATG_LXRb_TRANS: Attagene TRANS-FACTORIAL HepG2 Assay for human Liver X Receptor beta (LXRb) (AID 2282981; active means hit-call score of the fitted dose curve at least 0.9, where 1 is the maximum); settings: HepG2 Attagene TRANS GAL4-LXRb reporter, mRNA
Oxysterols receptor LXR-beta (Homo sapiens), sequence (P55055 whole entry, looked up, the tested form may be a part): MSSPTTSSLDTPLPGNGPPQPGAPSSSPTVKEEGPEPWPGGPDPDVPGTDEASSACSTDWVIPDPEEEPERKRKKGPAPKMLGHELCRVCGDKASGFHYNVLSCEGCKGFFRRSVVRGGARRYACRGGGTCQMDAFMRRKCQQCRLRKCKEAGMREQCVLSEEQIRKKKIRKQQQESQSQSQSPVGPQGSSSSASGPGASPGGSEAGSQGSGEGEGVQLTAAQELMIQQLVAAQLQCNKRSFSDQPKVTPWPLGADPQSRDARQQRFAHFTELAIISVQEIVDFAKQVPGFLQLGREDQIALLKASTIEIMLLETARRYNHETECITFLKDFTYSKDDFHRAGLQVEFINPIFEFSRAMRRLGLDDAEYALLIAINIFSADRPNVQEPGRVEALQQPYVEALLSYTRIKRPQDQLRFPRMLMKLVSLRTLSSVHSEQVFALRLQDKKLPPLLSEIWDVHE
How it was run: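 In this TRANS format, exogenous chimeric NR-Gal4 protein activity, not endogenous factors, drives reporter expression in transfected human HepG2 cells. Exposure lasted 24 h; reporter mRNA was read by fluorescent capillary electrophoresis.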

[18] = biological target: Nuclear receptor subfamily 4 group A member 2 (Homo sapiens) (UniProt P43354); assay: ATG_NURR1_TRANS: Attagene TRANS-FACTORIAL HepG2 Assay for human Nuclear Receptor Related Protein 1 (NURR1) (AID 2282985; active means hit-call score of the fitted dose curve at least 0.9, where 1 is the maximum); settings: HepG2 Attagene TRANS reporter, mRNA readout
Nuclear receptor subfamily 4 group A member 2 (Homo sapiens), sequence (P43354 whole entry, looked up): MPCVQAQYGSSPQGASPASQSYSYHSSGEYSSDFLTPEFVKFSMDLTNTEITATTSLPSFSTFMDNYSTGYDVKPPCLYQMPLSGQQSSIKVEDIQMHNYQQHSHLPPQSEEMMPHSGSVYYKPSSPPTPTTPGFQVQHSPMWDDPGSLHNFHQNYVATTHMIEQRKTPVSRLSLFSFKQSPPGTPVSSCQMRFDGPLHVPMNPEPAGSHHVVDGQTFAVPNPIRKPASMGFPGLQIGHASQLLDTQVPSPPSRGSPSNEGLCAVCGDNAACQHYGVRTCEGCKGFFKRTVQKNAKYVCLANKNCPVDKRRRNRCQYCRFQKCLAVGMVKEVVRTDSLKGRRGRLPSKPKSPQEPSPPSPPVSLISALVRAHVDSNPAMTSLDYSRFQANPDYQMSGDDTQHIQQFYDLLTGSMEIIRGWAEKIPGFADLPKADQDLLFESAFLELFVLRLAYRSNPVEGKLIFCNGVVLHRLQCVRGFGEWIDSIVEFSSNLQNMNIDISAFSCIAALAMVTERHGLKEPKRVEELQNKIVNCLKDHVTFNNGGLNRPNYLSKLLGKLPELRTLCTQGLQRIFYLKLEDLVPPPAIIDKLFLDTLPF
How it was run: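 After 24 h chemical dosing, total RNA from transiently transfected HepG2 cells was reverse-transcribed and reporter cDNA PCR-amplified, FAM-labelled and analysed by capillary electrophoresis. Activity fitted in positive direction, DMSO as negative control.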

Measured: outcome

CN1C(=O)N(C)C(O)C1O (stereo unspecified)
not listed: [13] | [14] | [15] | [16] | [17] | [18]
inactive: all other assays above

CCCNC(=O)NS(=O)(=O)c1ccc(Cl)cc1
inactive: [1] | [13] | [14] | [5] | [6] | [7] | [8] | [15] | [16]

COCCCOCCCOC
not listed: [9] | [10] | [11] | [12] | [13] | [16] | [18]
inactive: all other assays above

S=C(NC1CCCCC1)NC1CCCCC1
not listed: [5] | [13] | [16] | [17]
inactive: all other assays above

C=CC(=O)NC(C)(C)CS(=O)(=O)O
inactive: [1] | [2] | [14] | [3] | [4] | [5] | [7] | [8] | [15] | [16]
